The entries come from a sample that favours hits as a whole.
Glioma ERSR ind: induces the endoplasmic reticulum stress response in human glioma cells | U87-MG GRP78 promoter luciferase reporter, 16 h | Potency, µM, for the others: at the highest dose activation, actives largely listed as activators | 0.02% of 420,000 active | AID 602332; further: series mostly up to about 76 µM; % of control where 0% means no effect; nearly all actives have a fitted effect of over 35% in size
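Stably transfected U87-MG human glioma cells carrying a GRP78-based luminescent sensor were seeded at 1000 cells/well, pin-dosed with compounds and incubated 16 h. Luciferase reagent was then added, and end-point luminescence was read after 10 min at room temperature.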
VDR inh: blocks the human vitamin D receptor | P11473 | VDR-SRC2-3 peptide fluorescence polarization, 2 h | Potency, µM, inactives show max response, negative = inhibition, usual class: inhibitors | 0.93% of 400,000 active; further: on the % scale 0 is the no-effect control and ±100 the full control effect
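FP read-out; VDR + SRC2-3 coactivator peptide; 23 nl compound by pintool; 2 h RT incubation; reagents held at 4 deg C, protected from light.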
ALOX12 inh: blocks human arachidonate 12S-lipoxygenase. P18054. purified 12hLO, xylenol orange hydroperoxide absorbance. Potency, µM (titrated, usually from 108 µM), inactives show at the top dose activity change, negative = inhibition, most hits filed as inhibitors. 1.1% of 580,000 active. AID 1671190; further: on the % scale 0 is the no-effect control and ±100 the full control effect
Target sequence (P18054 whole entry, looked up): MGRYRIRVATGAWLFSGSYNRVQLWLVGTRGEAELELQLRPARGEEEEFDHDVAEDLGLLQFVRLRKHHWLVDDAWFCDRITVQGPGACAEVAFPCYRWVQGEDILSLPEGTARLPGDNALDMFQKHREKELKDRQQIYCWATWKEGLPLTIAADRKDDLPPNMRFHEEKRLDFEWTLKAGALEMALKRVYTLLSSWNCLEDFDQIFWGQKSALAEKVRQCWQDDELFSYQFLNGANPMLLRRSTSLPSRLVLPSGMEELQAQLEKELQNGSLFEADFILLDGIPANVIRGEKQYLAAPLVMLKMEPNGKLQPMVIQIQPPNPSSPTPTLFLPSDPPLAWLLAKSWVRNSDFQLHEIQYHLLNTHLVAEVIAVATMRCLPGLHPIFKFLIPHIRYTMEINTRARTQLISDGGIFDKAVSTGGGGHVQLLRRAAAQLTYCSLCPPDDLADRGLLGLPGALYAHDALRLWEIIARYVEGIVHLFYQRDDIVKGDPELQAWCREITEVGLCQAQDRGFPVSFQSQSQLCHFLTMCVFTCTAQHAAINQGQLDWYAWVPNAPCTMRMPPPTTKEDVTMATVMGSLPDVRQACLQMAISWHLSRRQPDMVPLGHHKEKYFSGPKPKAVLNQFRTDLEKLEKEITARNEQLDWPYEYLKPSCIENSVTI
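Purified human 12hLO (150 nM final) in 25 mM Hepes, 0.01% Triton X-100, pH 7.0 was preincubated 15 min at room temperature with compound. Then 40 uM arachidonic acid was added, 30 min. Hydroperoxide was read by Fe-XO absorbance ratio 573/405 nm.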
Sfp inh: Sfp phosphopantetheinyl transferase inhibition | Biochemical Sfp PPTase activity, qHTS | Q9F4F7 | AID 1490 | 3.5% of 310,000 active | Potency, µM, inactives show largest response in the series, negative = inhibition, hits mostly inhibitors;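 further: the enzyme is Sfp with the accession as filed and its product quenches rhodamine fluorescence; 0% = enzyme reaction without inhibitor and -100% = no enzyme wells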
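After 15 min at room temperature with compound, 15 nM Sfp received 5 uM rhodamine-CoA plus 12.5 uM BHQ-2-ybbR (50 mM Hepes pH 7.6, 10 mM MgCl2). Rate came from the fluorescence difference over 30 min, ex 525/em 598 nm.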
G9a block: inhibitors of human histone lysine methyltransferase G9a; Q96KQ7; G9a H3K9 monomethylation, AlphaScreen, 2 h; Potency, µM (highest dose often 102 µM), for inactives: top-dose activity, negative = inhibition, hits mostly inhibitors; 8.8% of 350,000 active; AID 504332; further: on the % scale 0 is the no-effect control and ±100 the full control effect; nearly all actives have a fitted effect of over 75% in size
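AlphaScreen read-out: biotin-H3K9 peptide (500 nM) methylation by 20 nM enzyme with 20 uM SAM, 2 h at room temperature after 15 min compound preincubation; anti-monomethyl H3K9 antibody plus donor/acceptor beads, 10 min dark.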
Numbers without * were called inactive; ? = inconclusive; · = not tested or not shown; ! = not confirmed by another sample; [ ] = remark or other dose. The call rests on the fitted dose curve; in most records, active means well fitted curve in the direction sought with a large enough effect; inconclusive means small, poorly fitted or top-dose-only effect, or another doubt; inactive means no such curve, though single readings can be large; an effect the other way counts as inactive or inconclusive. Potency means the concentration at half of the fitted maximal effect.

SMILES | Glioma ERSR ind | VDR inh | ALOX12 inh | Sfp inh | G9a block
Cc1cccc(N(C(=O)c2snc(C(N)=O)c2N)C(C(=O)NCC2CCCO2)c2cccs2)c1 (configuration not stated) | 0% | -12% | -12% | -2% | 10%
C[C@@](N)(C(=O)O)c1ccc(C(=O)O)cc1 | 0% | -2% | ? | 50µM*! | 27%[59 µM]
Cc1n[nH]c(=S)n1/N=C/c1ccccc1 | 2% | 4% | 1% | 4% | 10µM*
COc1ccc(-c2onc3ccc(Cl)cc23)cc1 | -5% | 9% | ? | 50µM* | ?
CCCSc1nc(-c2ccccc2)[nH]c1S(=O)(=O)c1ccc(C)cc1 | -4% | -5% | ? | · | 13µM*
CC12CC3(O)OC(O1)C1(COC(=O)c4ccccc4)[C@@H]3CC21O[C@@H]1O[C@H](CO)[C@@H](O)[C@H](O)[C@H]1O | -4% | 9% | · | 13% | 20%[59 µM]
Cc1ccc(-c2c(C)cc3oc(=O)cc(-c4ccccc4)c3c2C)cc1 | -1% | 1% | -2% | -15% | 36%
O=C(COc1ncnc2scc(-c3ccc(F)cc3)c12)NCc1ccco1 | -8% | 13% | 24% | -19% | ·
COc1ccc(CN2CCN(Cc3ccc(C(F)(F)F)cc3)CC2)cc1 | -3% | -16% | ? | -30% | 7.1µM*
COc1ccc(-c2cc(OC)c3ccccc3n2)cc1 | 3% | ? | 45µM* | -14% | 44%[59 µM]
O=C(O)c1[nH]c2ccc([N+](=O)[O-])cc2c1-c1ccccc1 | -5% | -25% | ? | -3% | 17%[12.7 µM]
O=C1CCc2cc(C(=O)OC3CCOC3=O)ccc2N1 (configuration not stated) | · | · | 10% | · | ·
Cn1cc[nH]c1=S | -1% | · | -14% | ? | 45µM*
S=c1[nH]nc(-c2cccnc2)n1-c1ccccc1 | 0% | -11% | -26% | 79µM* | 1.6µM*
CCOC(=O)CN1C(=O)N[C@H](c2ccc(Br)cc2)C(C(C)=O)=C1C | -1% | ? | -30% | ? | 45µM*
CCCC(=O)NC(c1ccco1)c1c(O)ccc2ccccc12 (configuration not stated) | -2% | 14% | -7% | -6% | 13µM*
COc1ccc(CC(=O)NCC(=O)N/N=C/c2c[nH]c3ccccc23)cc1 | -3% | 21% | -1% | 0% | 24%
CC(=O)c1cccc(S(=O)(=O)Nc2cccnc2)c1 | -4% | -2% | 8.9µM* | 11% | 45µM*
Fc1ccc(/C=N/Nc2cc(N3CCOCC3)ncn2)cc1 | 2% | 21% | -2% | 0% | ·
CCOc1ccc(N(CC(=O)NCc2ccc(Cl)cc2Cl)S(C)(=O)=O)cc1 | · | · | 1% | · | ·
CC(=O)c1ccc2c3c(ccc(O)c13)CC2 | -2% | 15% | -6% | -10% | 45µM*
O=C(CSc1nc(-c2ccc3c(c2)OCO3)nc2cc(=O)[nH]n12)NCCc1ccccc1 | · | · | 0% | · | ·
CC(=O)NNC(=O)c1sc(=S)n2c1[nH]c(=O)c1sccc12 | -5% | -1% | ? | 18µM* | 13µM*
Cn1c(COc2cccc3cccnc23)nnc1SCC(=O)O | -3% | -17% | 7.9µM*! | 13% | ·
C=CCN(Cc1ccc(C#N)cc1)Cc1cccnc1 | · | · | 10% | · | ·
SMILES | Glioma ERSR ind | VDR inh | ALOX12 inh | Sfp inh | G9a block
COc1ccc(Nc2cc(NCCCO)c([N+](=O)[O-])c3nonc23)cc1 | 1% | 10% | 0% | 8% | -3%
CSc1cccc(NC(=O)c2c(Cl)cnn2C)c1 | -1% | 6% | -2% | -13% | -21%[59 µM]
CC(=O)c1ccccc1O | · | · | 3%[176 µM] | · | ·
CCN(CC)c1ccc(CNc2nc3ccccc3n2C(C)C)cc1 | -2% | -22% | -2% | 8% | ?
O=S(=O)(NNc1ccc(Cl)nn1)c1ccc(F)cc1 | -4% | -11% | 1.3µM* | 13µM* | 1.3µM*
CC(=O)c1cccc(NC(=O)CN(C)Cc2ccc(OC(F)F)cc2)c1 | -1% | 2% | -80% | ? | 20µM*
CCOc1cccc(OCCOCCNC(C)(C)C)c1 | -4% | 15% | ? | -25% | 14µM*
Cc1ccc(Cl)cc1Nc1nc(-c2sc(NC(=O)c3ccco3)nc2C)cs1 | 4% | -20% | -26% | 8% | ?
Cc1cc(NS(=O)(=O)c2ccc(NC(=S)NC(=O)c3ccc(C(C)(C)C)cc3)cc2)no1 | 11% | -12% | 7.1µM* | -10% | ?
CN1CCCN(Cc2ccc(Cl)cc2Cl)CC1 | -4% | 7% | ? | ? | 2.8µM*
CCN(CC)C(=O)Cn1cnc2ccccc2c1=O | -1% | -5% | -4% | 0% | 20µM*
Cc1ccc(-c2cc(C(=O)O)c3ccc(C)c(C)c3n2)s1 | · | · | -8% | · | ·
CC(=O)C1=C(O)C(=O)N(Cc2cccnc2)C1c1ccc(O)cc1 (configuration not stated) | -2% | -1% | ? | 11% | 50µM*
CCOC(=O)c1c(C)[nH]c(N=Nc2cccc(C)c2)c1C | 8% | 7% | -15% | -10% | ?
CCOC(=O)C1=C(Cc2ccc(C)cc2)C(=O)c2ccccc2C1=O | · | · | 11µM* | 7.9µM* | 8.9µM*
C(=N\NCc1ccccc1)/c1ccc2ncccc2c1 | -9% | 5% | 76% | 13% | -53%
Cc1cc(C)c2sc(N(CCCN(C)C)C(=O)c3ccc(S(=O)(=O)N(C)Cc4ccccc4)cc3)nc2c1 | -9% | -15% | ? | · | 40µM*
COc1ccc2[nH]c(=O)c(CN(Cc3cccnc3)Cc3nnnn3CC3CCCO3)cc2c1 (configuration not stated) | -8% | 8% | 6% | 79µM* | ·
CCC(C)(C)n1nnnc1C(c1cc2cc(OC)c(OC)cc2[nH]c1=O)N1CCc2ccccc21 (configuration not stated) | -3% | -2% | 1% | -2% | 45µM*
COc1ccccc1CCNC(=O)CSc1nnc2ccc(-c3ccncc3)nn12 | -8% | -1% | 93% | 19% | 50µM*
Cc1cc(=O)[nH]c(NN)n1 | -4% | -19% | -38% | 45µM* | ·
COc1ccc(/C=C(\C#N)c2nc3ccccc3[nH]2)cc1O | 4% | -1% | 0% | 4% | ?
CCOc1ccc(S(=O)(=O)N(CC)CC(=O)NCC2CCCO2)cc1 (configuration not stated) | · | · | 6% | · | ·

Source: PubChem
